KDM5B inh: inhibitors of human KDM5B histone demethylase. KDM5B demethylase, FDH-coupled NADH fluorescence (FDH is formaldehyde dehydrogenase). Potency, µM (top dose mostly 57.7 µM), hits mostly inhibitors. hit rate 2.6% among 220,000. AID 1347165; active = well fitted inhibition curve with a large enough effect; note: nearly all actives have a fitted effect of over 70% in size
Target sequence (Q9UGL1 whole entry, looked up): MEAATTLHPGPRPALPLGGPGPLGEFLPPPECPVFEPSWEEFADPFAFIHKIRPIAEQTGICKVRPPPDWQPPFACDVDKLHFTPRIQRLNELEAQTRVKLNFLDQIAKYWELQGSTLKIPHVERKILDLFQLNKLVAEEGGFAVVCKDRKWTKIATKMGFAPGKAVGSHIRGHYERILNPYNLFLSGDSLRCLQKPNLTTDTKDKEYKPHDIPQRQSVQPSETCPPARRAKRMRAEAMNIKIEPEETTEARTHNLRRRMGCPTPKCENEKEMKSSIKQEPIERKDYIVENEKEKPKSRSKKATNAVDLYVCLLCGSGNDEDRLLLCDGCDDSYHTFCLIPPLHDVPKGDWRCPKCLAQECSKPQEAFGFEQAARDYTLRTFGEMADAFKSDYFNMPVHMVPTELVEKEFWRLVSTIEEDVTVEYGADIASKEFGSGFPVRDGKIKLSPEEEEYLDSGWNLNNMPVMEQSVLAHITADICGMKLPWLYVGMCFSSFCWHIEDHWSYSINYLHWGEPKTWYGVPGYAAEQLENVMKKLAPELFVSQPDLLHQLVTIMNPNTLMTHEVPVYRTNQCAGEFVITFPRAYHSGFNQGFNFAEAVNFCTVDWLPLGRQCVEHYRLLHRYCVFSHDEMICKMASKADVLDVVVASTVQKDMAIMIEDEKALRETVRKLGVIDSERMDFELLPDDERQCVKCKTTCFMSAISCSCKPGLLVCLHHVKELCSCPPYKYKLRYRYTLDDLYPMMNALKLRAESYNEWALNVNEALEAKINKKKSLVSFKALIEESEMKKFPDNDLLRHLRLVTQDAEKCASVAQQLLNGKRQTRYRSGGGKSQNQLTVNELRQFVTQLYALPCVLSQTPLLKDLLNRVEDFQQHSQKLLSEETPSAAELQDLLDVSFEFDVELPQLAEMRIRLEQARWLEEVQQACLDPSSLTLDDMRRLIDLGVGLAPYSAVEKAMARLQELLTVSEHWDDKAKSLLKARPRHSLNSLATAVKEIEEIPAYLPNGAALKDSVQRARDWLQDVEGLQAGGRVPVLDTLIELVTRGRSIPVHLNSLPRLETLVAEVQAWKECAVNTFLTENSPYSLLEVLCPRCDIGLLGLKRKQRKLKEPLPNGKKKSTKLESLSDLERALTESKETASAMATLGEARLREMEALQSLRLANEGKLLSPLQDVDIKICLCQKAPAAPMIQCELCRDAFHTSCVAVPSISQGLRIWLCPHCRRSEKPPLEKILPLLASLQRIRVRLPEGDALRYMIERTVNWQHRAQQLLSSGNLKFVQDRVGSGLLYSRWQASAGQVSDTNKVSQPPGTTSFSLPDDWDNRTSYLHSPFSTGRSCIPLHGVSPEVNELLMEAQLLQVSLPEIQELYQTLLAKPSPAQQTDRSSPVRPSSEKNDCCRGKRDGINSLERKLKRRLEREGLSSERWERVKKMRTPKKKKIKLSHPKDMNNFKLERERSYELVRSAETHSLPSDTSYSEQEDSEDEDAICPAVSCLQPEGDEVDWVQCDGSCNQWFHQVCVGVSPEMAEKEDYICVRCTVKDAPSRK
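Coupled FDH/NAD⁺ fluorescence readout. KDM5BΔAP 200 nM final; compound titration, 10 min RT preincubation; substrate mix 12.5 µM H3K4me3, 25 µM 2-OG, 50 µM Fe(II), 100 µM ascorbate, 0.25 mM NAD⁺, 0.25 U/mL FDH; ΔRFU over 30 min.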
A number is an active result; n = inactive. Shown is part of a subset that was picked to be rich in hits.

SMILES | KDM5B inh
Cc1noc(-c2ccn3c(CNC(=O)c4ccc(F)c(Cl)c4)nnc3c2)n1 | 25µM
CC(=O)c1cnn(-c2cc(Oc3ccc(C#N)cc3)nc(C)n2)c1C | n
Fc1ccc(CSC2=NCCN2)c(Br)c1 | n
Cc1ccc2nc(-c3ccc(NC(=O)c4cccc([N+](=O)[O-])c4C)cc3)oc2c1 | n
CC(OC(=O)c1ccc(S(=O)(=O)N(C)C)cc1)C(=O)c1ccccc1 (stereo not given) | n
COc1cccc([S+](=O)([O-])N2CCC3(CC2)NC(=O)c2ccccc2O3)c1 | n
COc1ccc(C(=O)N[C@H]2C[C@H]3C(=O)Nc4ccccc4C(=O)N3C2)cc1 | n
Cc1noc(C)c1-c1cc2cc(C(C)C)oc2c(NCCN2CCOCC2)n1 | n
CCN(CC)CCNC(=O)c1nc(-c2cccc3[nH]ccc23)no1 | n
COc1ccc(C2Cn3cnc(-c4nc(-c5ccc(OC)c(OC)c5)no4)c3CO2)cc1 (stereo not given) | n
Fc1ccc(CSc2nc(-c3ccccc3)cc(C(F)(F)F)n2)cc1 | n
O=C(Nc1cccn2nc(C3CCC3)nc12)c1ccc(F)cc1 | n
O=C(C1CCCN(C2CCN(c3nc4ccccc4o3)CC2)C1)N1CCSCC1 (stereo not given) | n
COCCN1C(=O)N(CC(C)C)C(=O)C12CCN(Cc1cnn(-c3ccccc3OC)c1)CC2 | n
CCCCCn1nc(C(=O)Nc2ccc(OC)c(Cl)c2)c2ccccc2c1=O | n
Cn1c(NC2CCCC2)nc2c1c(=O)n(Cc1ccc(Cl)cc1)c(=O)n2C | n
COc1ccccc1NC(=O)N1CC[C@H]2CC(=O)N(CCc3cnc[nH]3)CC[C@H]2C1 | n
O=C(NCCN1CCOCC1)c1ccc(C2CCCNC2)cc1 (stereo not given) | n
Cc1ccc2ncc(C(=O)N3CCN(c4ccccc4F)CC3)c(=O)n2c1 | n
O=C(NCc1ccc(F)cc1)c1nc2sccn2c1Br | n
Cc1cn2nc(C(=O)NCc3ccc(Cl)cc3)cc2c(N2CCCC2)n1 | 32µM
Cc1cc(C)c(NC(=O)CNC(=O)c2cc3ccc(F)cc3nc2C)c(C)c1 | n
CCCCCc1ccc(OC(=O)c2ccc(Cl)cc2)cc1 | n
Cc1ccc(C2=NN(C(=O)Cn3nnc(-c4ccccc4C)n3)C(c3ccco3)C2)cc1 (stereo not given) | n
Cc1cccc2sc(N(Cc3cccnc3)C(=O)c3ccc(Cl)s3)nc12 | n
SMILES | KDM5B inh
O=C(Nc1ccc(Cl)cc1)c1nc2c(o1)CCN(Cc1ccc3cn[nH]c3c1)CC2 | 35µM
CC(=O)N1CCCCCC1c1nc(-c2ccncc2)no1 (stereo not given) | n
Cc1oc(-c2ccccc2)nc1CC(=O)N1CCNC(=O)C1 | n
CC(C)(C)c1ccc(OCCn2cc(C(=O)C(F)(F)F)c3ccccc32)cc1 | n
CCOc1ccccc1NC(=O)NC1CCN(c2nc(C)cc(C)n2)CC1 | n
COc1cccc(Nc2ccc3c(n2)C(C)(C(=O)NCCc2cnc[nH]2)CN(C)C3)c1 (stereo not given) | 39.8µM
Cc1ccc(-c2ccc3nnc(CNC(=O)c4cccc(C#N)c4)n3n2)cc1 | 11µM
Cn1c(=O)oc2cc(S(=O)(=O)N3CCc4c(nc[nH]c4=O)C3)ccc21 | n
COc1ccc(C(=O)Nc2oc3ccc(Cl)cc3c(=O)c2-c2ccccc2)cc1OC | n
O=C(O)c1ccc(CN2CC[C@@H](c3ccc4c(c3)OCO4)[C@H](O)C2)cc1 | n
CCCCCC(=O)N/N=C/c1ccc(C(C)C)cc1 | n
O=C(N[C@H]1CO[C@H]2[C@@H]1OC[C@@H]2Nc1nccc(-c2cccs2)n1)C1CCCCC1 | 35µM
O=C1CN(Cc2ccc(-c3cccs3)cc2)CCN1c1ccc(Cl)nn1 | 79µM
O=C(Nc1ccccc1F)c1cnn2c(C(F)F)cc(C3CC3)nc12 | n
COCCN1C(=O)c2cccn2CC1CNC(=O)Cc1ccccc1 (stereo not given) | n
CCOc1ccc(NC(=O)C2CC(=O)N(c3n[nH]c4cccc(F)c34)C2)cc1 (stereo not given) | 22.4µM
COc1ccc(CN2CCC(O)(c3csc(CN4CC[C@@H](O)C4)n3)CC2)cc1 | n
N#Cc1ccccc1S(=O)(=O)N1CCN(C(=O)CCc2ncc(-c3c(F)cccc3F)o2)CC1 | n
CC(=O)c1ccc(NC(=O)c2cc3c(n2C)CCN(Cc2ccccc2)C3)cc1 | n
O=C(NCc1nnc2cc(-c3nc(C4CC4)no3)ccn12)c1ccoc1 | 32µM
O=C(Cn1cccc1-c1nc(-c2ccc(F)cc2)no1)NCCC1=CCCCC1 | n
CCCc1cc(C(=O)N2CCCC3(CCC(=O)N(CCOC)C3)C2)cs1 (stereo not given) | n
Cc1ccc(-c2nc(-c3nnn4c3COC(c3ccc(C)cc3)C4)no2)cc1 (stereo not given) | n
Cc1ncoc1C(=O)NCc1cc(Cl)cc2c(C)c(-c3ccccc3)[nH]c12 | 35.5µM
O=C(O)c1ccc(NC(NC(=O)c2ccco2)C(=O)c2ccccc2)cc1 (stereo not given) | n
SMILES | KDM5B inh
COc1ccccc1/C=C/CN1CC[C@@H](c2ccc3c(c2)OCO3)[C@H](O)C1 | n
O=C(NCc1ccc(O)cc1)c1cnc2ccccc2n1 | n
COc1ccc(-c2ccc3nc(-c4c(F)c(F)cc(F)c4F)oc3c2)c(OC)c1OC | n
Cc1cc(C)cc(OCCC(=O)N(CC#N)C2CC2)c1 | n
O=C(Nc1ccc(Cl)cc1)N1CCCN(c2nc3ncccc3o2)CC1 | n
Cc1noc(C)c1C(=O)NC1CC(=O)N(Cc2cccc(F)c2)C1 (stereo not given) | n
COC(=O)CN(Cc1cccs1)C1CC1 | n
COc1ccccc1CC(=O)N1CCCc2ncc(C(=O)NCCOc3ccccc3)cc21 | n
Cc1nc(CN2Cc3nc(Nc4ccc(C(F)(F)F)cc4)ccc3OCC2=O)cs1 | 35µM
CN1C(=O)Cc2cc(-c3csc(-c4ccccc4)n3)ccc21 | n
CC(C)(Oc1nn(CC2CCOCC2)c2ccccc12)C(=O)Nc1ccccn1 | n
COc1ccc(CCNC(=O)c2noc(-c3ccc[nH]c3=O)n2)cc1OC | 31.6µM
Cc1cc(C(=O)N2C[C@@H](Oc3ccccc3)C[C@H]2C(=O)N2CCCC2)n(C)n1 | n
COc1ccc(C(=O)Nc2oc3ccccc3c(=O)c2-c2ccc(Cl)cc2)cc1OC | n
Cc1ccccc1C(=O)N1CC2(Cc3ccccc3N([S+](C)(=O)[O-])C2)C1 | 25µM
CC(C)c1noc(-c2cn(C3CCN(C(=O)c4cccc5[nH]ccc45)C3)nn2)n1 (stereo not given) | 22µM
COc1ccc(-c2ccc3c(c2)C(=O)N2CC[C@H](NC(=O)C4CCNCC4)C[C@H]2C(=O)N3)c(OC)c1 | n
O=C(N[C@H]1CCN2C(=O)c3cc(-c4ccc(F)cc4F)ccc3NC(=O)[C@H]12)c1cccc(F)c1 | n
CCc1ccccc1NC(=O)CSC1=C(C#N)C2(CCC(C(C)(C)C)CC2)C(C#N)C(=O)N1 (stereo not given) | n
COC(=O)CNC(=O)c1nc(-c2cc(Cl)cc(Cl)c2)c2ccccn12 | 25µM
O=C(CCCN1C(=O)C(c2ccccc2)Oc2cccnc21)NCCc1ccccc1 (stereo not given) | n
CCCCCCCn1c(N2CCOCC2)nc2c1c(=O)[nH]c(=O)n2C | n
CCN1CCN(c2ccc3nnc(C4CCC4)n3n2)CC1 | n
COc1ccc(-n2ccn(CC(=O)Nc3ccc(C)cc3C)c(=O)c2=O)cc1 | n
CC1=C[C@@H](CNC(C)C)[C@H](C(C)C)C[C@H]1Cc1nnc(-c2ccc([N+](=O)[O-])cc2)o1 | n
Cc1ccc2c(CN3CCc4ccccc43)cc(=O)oc2c1C | n
Clc1ccccc1-n1nnnc1-c1ccncc1 | n
Cc1nc(CCNC(=O)c2c[nH]c3ccccc23)cs1 | n
CCOCCCn1c(=N)c(C(=O)NC2CCCC2)cc2c(=O)n3cccc(C)c3nc21 | n

High-throughput results deposited in PubChem BioAssay by National Center for Advancing Translational Sciences (NCATS).
